FBA Mtb inh: inhibitors of M. tuberculosis fructose-bisphosphate aldolase. P9WQA3. purified M. tuberculosis FBA, fluorescence read-out. inhibition, % at 1 µM. actives 2.3% (n = 360,000). AID 588726;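 also: 0% = vehicle and 100% = reference inhibitor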
Target sequence (P9WQA3 whole entry, looked up): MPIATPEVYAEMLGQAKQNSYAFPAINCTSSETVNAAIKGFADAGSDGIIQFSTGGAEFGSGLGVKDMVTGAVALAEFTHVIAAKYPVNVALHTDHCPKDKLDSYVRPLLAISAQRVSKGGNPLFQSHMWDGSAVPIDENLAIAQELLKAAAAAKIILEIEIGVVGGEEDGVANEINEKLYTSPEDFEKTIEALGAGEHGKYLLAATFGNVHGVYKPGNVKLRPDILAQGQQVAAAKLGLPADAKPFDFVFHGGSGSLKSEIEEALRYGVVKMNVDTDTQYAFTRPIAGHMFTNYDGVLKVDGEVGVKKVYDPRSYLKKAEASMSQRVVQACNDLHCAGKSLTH
GDH-TPI counter-1: counter-screen for M. tuberculosis FBA inhibitors: GDH-TPI coupled enzymes; GDH-TPI coupled enzyme counterscreen, NADH absorbance; inhibition, % at 4.8 µM; actives 1.2% (n = 360,000); AID 588335; in the data active = inhibition above about 30%;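 also: 0% = DMSO wells and 100% = wells lacking the enzyme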
Rv3671c protease: Rv3671c (M. tuberculosis) protease inhibition | actives 0.048% (n = 320,000) | inhibition, % at 5.96 µM | P9WHR9; in the data active = inhibition above about 38%;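 also: extracellular domain of Rv3671c used as enzyme; 0% = enzyme with DMSO and 100% = no enzyme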
UGM FP inh: blocks M. tuberculosis UGM enzyme | P9WIQ1 | purified UGM, fluorescence polarization probe displacement | inhibition, % at 10 µM | actives 0.06% (n = 320,000); in the data active = inhibition above about 10%, passing the limit was not always enough
Mtb FBA inh conf: Mtb FBA inhibition, confirmed | AID 651616 | purified M. tuberculosis FBA, fluorescence read-out | inhibition, % at 1 µM | shares compounds with FBA Mtb inh | actives 78% (n = 5,600);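 also: 0% = vehicle wells and 100% = reference inhibitor wells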
GDH-TPI counter-2: counter-screen for M. tuberculosis FBA inhibitors: GDH-TPI coupled enzyme inhibition; shares compounds with FBA Mtb inh; GDH-TPI coupled enzyme counterscreen, fluorescence; inhibition, % at 1 µM; actives 81% (n = 5,600); AID 652141; in the data active = inhibition above about 10%
Starred values were filed as active, the others as inactive; x = no result shown; + = active, no number. Most compounds without a hit are left out; they make up all but 3.5% or so of the library. Rule as the data show it, unless noted: active = inhibition above about 27%; inactive = the rest.

SMILES	FBA Mtb inh	GDH-TPI counter-1	Rv3671c protease	UGM FP inh	Mtb FBA inh conf	GDH-TPI counter-2
COc1ccc(CCn2c(C)cc(C(=O)CN3C(=O)C(=O)N(Cc4ccco4)C3=O)c2C)cc1	-1	-1	-3	0	x	x
COc1ccc(S(=O)(=O)N(CC(=O)O)c2ccccn2)cc1	22	5	4	1	x	x
Cc1sc(-c2ccccn2)nc1OC(=O)c1ccc(Cl)cc1	1	6	2	-1	x	x
COC(=O)C1=C(C)OC(N)=C(C#N)C1c1ccsc1 (configuration not stated)	1	-4	-9	4	x	x
CCCCC(=O)Oc1c(S(=O)(=O)c2ccccc2)c(C)nn1C(C)(C)C	3	4	-9	1	x	x
COc1ccc2oc(C(=O)OCC(=O)Nc3ccccc3)c(C)c2c1	33*	5	-8	-1	+	168*
COc1ccc(/C=C/C(=O)Nc2ccccc2)cc1OC	-3	8	0	-1	x	x
CN(C)c1oc(-c2ccc(OCc3ccccc3)cc2)nc1C#N	109*	26	-2	2	-6	-5
O=C(Cn1c(C(=O)O)cc2ccccc21)c1ccccc1	0	4	3	-3	x	x
COc1ccc2[nH]c3c(=O)n(N)c(C)nc3c2c1	106*	10	-52	1	157*	137*
CCOC(=O)c1nn(-c2ccc(Cl)cc2)c2nc(CC)c(C#N)c(=O)n12	37*	21	-6	2	1	1
Cc1nnc(SCC(=O)NCCc2ccccc2)s1	5	17	-4	1	x	x
CC(C)CN(CC(C)C)C(=O)c1cc2c(=O)n3ccccc3nc2s1	59*	4	-1	4	+	194*
CC1(C)Nc2ccccc2C(=O)N1NS(=O)(=O)c1ccccc1	29*	4	4	0	-1	-4
Oc1c(Br)cccc1/C=N/c1ncn[nH]1	1	-5	1	0	x	x
CCC(CC)CN1CCN=C1Nc1ccccc1	3	7	-1	3	x	x
COc1cc(OC)cc(-c2c(-c3cccs3)c3cc(-c4cccc5[nH]ccc45)ccc3n2C)c1	47*	21	10	-1	112*	79*
COc1cc(-c2c(C#N)c(N)nc3c2CCCC3)cc(OC)c1OC	3	9	2	-4	x	x
CC1(C(=O)O)Oc2cccnc2NC1=O (configuration not stated)	1	1	2	-1	x	x
CCCC1(c2ccccc2)NC(=O)N(CC(=O)NCC2COc3ccccc3O2)C1=O (configuration not stated)	-1	-3	-11	1	x	x
COCCNC(=O)c1c(NC(=O)c2ccc(Br)o2)n(Cc2ccccc2)c2nc3ccccc3nc12	27	27	-219	5	x	x
Cc1nn(-c2ccccc2)c2sc(C(=O)NCCN3CCOCC3)cc12	33*	10	-8	2	92*	83*
Cc1ccc2cc3cc(C(=O)NCc4ccc5c(c4)OCO5)oc3nc2c1	-7	26	x	x	x	x
O=C(COC(=O)c1ccccc1NCCO)NNC(=O)c1cccs1	60*	6	2	-4	+	+
O=C(CNC1CCCCC1)Nc1cc(S(=O)(=O)N2CCOCC2)ccc1Cl	106*	3	3	1	+	+
SMILES	FBA Mtb inh	GDH-TPI counter-1	Rv3671c protease	UGM FP inh	Mtb FBA inh conf	GDH-TPI counter-2
CS(=O)(=O)c1ccc(-c2cnc3c(NC=O)cc(-c4ccsc4)cn23)cc1	29*	19	x	x	167*	136*
COc1ccc(CNC(=O)C23CC4CC(CC(Br)(C4)C2)C3)cc1	54*	5	0	1	71*	40*
Cc1oc2cc3oc(=O)c(CC(=O)N[C@H](C(=O)N[C@@H](C(=O)O)c4ccccc4)C(C)C)c(C)c3cc2c1C	9	23	0	0	x	x
CC(C)n1cnc2c(Nc3cccc(Cl)c3)nc(NCCCO)nc21	34*	1	15	-1	130*	98*
NC1(C(=O)O)CSSC1	1	-6	x	x	x	x
CC(=O)Oc1ccc2ccc3ccc(C(C)=O)cc3c2c1	27	19	x	x	x	x
COC(=O)c1oc2nc(C)cc(C)c2c1N	69*	16	-2	-1	47*	40*
CC(C)(C)NC(=O)CSc1nc(-c2ccccc2)c(-c2ccccc2)[nH]1	7	8	6	2	x	x
COc1ccc(-c2cc(C(F)F)n3ncc(C(=O)NCC4CCCO4)c3n2)cc1 (configuration not stated)	29*	26	-2	4	96*	76*
Cc1ccc(C(=O)Nc2ccc(O)c(C(=O)O)c2)o1	7	6	8	-1	x	x
COc1ccc2c(c1)cc(C(=O)O)n2C	64*	6	-7	-1	+	+
CCOc1ccc(-c2nnc(NC(=O)COc3ccccc3F)o2)cc1	1	-5	x	x	x	x
COCCCNC(=O)COC(=O)c1ccc(-c2nc3ccccc3s2)s1	79*	24	1	3	94*	70*
O=S(=O)(Nc1ccc2ccccc2n1)c1ccccc1	4	27	-2	-5	x	x
COCCNC(=S)N(CCO)Cc1cc2cc3c(cc2[nH]c1=O)OCO3	31*	22	4	0	122*	92*
Nc1ccc(-c2nc3ccc(-c4nc5ccccc5o4)cc3[nH]2)cc1	84*	57*	14	4	36*	25*
O=C(CCCCCN1C(=O)c2ccccc2C1=O)Oc1ccc2c3c(c(=O)oc2c1)CCC3	62*	2	3	0	-3	-3
CN(C(=O)OC(C)(C)C)c1ccc(-c2nc3ccccc3s2)cc1	45*	18	-14	0	+	+
O=c1oc2cc(OCc3c(F)cccc3Cl)ccc2cc1-c1ccccn1	20	4	-6	-1	x	x
S=C(Nc1cccc2ccccc12)Nc1cccc2ccccc12	88*	7	x	x	96*	73*
COC(=O)C1=CN(CCOC23CC4CC(CC(C4)C2)C3)C=C(C(=O)OC)C1c1ccsc1	63*	-1	-1	2	101*	85*
CN(C)c1nnc(-c2ccc(Cl)cc2)o1	66*	-5	8	-1	+	+
CN(Cc1cnccn1)C(=O)CC1C(=O)NCCN1Cc1cccc(F)c1 (configuration not stated)	0	-5	3	-3	x	x
COc1cccc2sc3cc(NCc4ccc5c(c4)OCO5)ccc3c(=O)c12	53*	39*	-10	0	23	19*
CCOC(=O)c1c(C)n(C)c2cc([N+](=O)[O-])c(O)c([N+](=O)[O-])c12	4	-5	-4	1	x	x

Screening results from PubChem BioAssay.
